Sampled rows, rich in hits. Any-hit rate of the full collection: about 1.2%.
aGal spleen mod: inhibitors or activators of human alpha-galactosidase in spleen homogenate; P06280; human spleen homogenate, 4MU-alpha-Gal fluorescence, 40 min; Potency, µM (highest dose often 80 µM), inactives show at the highest dose activity change, negative = inhibition, actives largely listed as inhibitors; 240,000 compounds, 0.008% hits;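 also: potency is read from the fitted curve at half-maximal effect; 0% = enzyme with vehicle and -100% = no enzyme basal signal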
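Human spleen homogenate (1 ug) was the enzyme source, with 4-methylumbelliferyl-alpha-D-galactopyranoside (1 mM final) in pH 5.0 citrate buffer with 0.01% Tween-20. Compounds were titrated; after 40 min at 37C, NaOH/glycine stop, 4-MU fluorescence read; AC50 from Hill fits.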
GLA inh pH 4.5: blocks human alpha-galactosidase A at pH 4.5; P06280; purified enzyme, 4-MU-alpha-Gal fluorescence, pH 4.5; activity change, negative = inhibition, % at 105 µM; 230,000 tested, under 10 active; AID 1467;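 also: 0% = full activity with enzyme and -100% = basal without enzyme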
Target sequence (P06280 whole entry, looked up): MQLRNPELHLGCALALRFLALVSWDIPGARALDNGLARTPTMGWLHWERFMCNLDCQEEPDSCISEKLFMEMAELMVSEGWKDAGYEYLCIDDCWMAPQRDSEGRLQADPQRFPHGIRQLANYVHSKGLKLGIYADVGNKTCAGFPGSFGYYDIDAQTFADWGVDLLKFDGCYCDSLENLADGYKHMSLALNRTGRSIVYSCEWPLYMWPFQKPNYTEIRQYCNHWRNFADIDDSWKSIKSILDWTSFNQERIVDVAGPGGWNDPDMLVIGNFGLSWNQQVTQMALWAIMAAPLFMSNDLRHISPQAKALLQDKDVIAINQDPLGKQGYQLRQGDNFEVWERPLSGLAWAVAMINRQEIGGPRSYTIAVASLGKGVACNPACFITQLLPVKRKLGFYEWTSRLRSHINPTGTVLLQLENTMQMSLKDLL
HTT aggregate: inhibitors of mutant huntingtin aggregate formation in PC12 cells; PC12 HttQ103-GFP aggregates, Acumen cytometry, 40 h; Potency, µM (top dose mostly 46.1 µM), without a hit: at the top dose activity change, negative = inhibition, usual class: inhibitors; 220,000 compounds, 1.1% hits; also: potency is read from the fitted curve at half-maximal effect; % is scaled to controls: 0 for no effect and ±100 for the full control effect; nearly all actives have a fitted effect of over 60% in size
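Aggregate formation scored by laser-scanning cytometer (488 excitation, 500–530 emission) in lysed PC12 cells expressing Q103-GFP after 100 nM tebufenozide induction; library tested in dose series, with ATPLite reagent added in the multiplex.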
ERK EGF block: inhibitors of EGF-stimulated ERK signaling pathway. 130,000 compounds, 0.41% hits. AID 1454. HEK293-V1b, EGF-stimulated phospho-ERK AlphaScreen. Potency, µM (doses to about 11.5 µM), without a hit: top-dose activity change, negative = inhibition, usual class: inhibitors;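 also: potency is read from the fitted curve at half-maximal effect; plate controls were stimulated vehicle wells for no effect and unstimulated vehicle basal for full effect; nearly all actives have a fitted effect of over 55% in size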
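HEK293 cells stably expressing V1b receptor, serum-reduced (1% FBS) overnight, got compound for 30 min at 37C, then 25 nM EGF for 5 min. Lysate phospho-ERK read by AlphaScreen SureFire; AC50 from Hill fits.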
HTT cytoprotect: Huntington cell model cytoprotection by ATP luminescence. Potency, µM (highest dose often 56.4 µM), for inactives: cytoprotection (ATP increase), actives largely listed as activators. PC12 HTT-Q103 induced, cytoprotection, ATP luminescence, 40 h. 230,000 compounds, 0.14% hits; also: potency is read from the fitted curve at half-maximal effect; % of control where 0% means no effect; nearly all actives have a fitted effect of over 45% in size
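Compounds added alongside 100 nM tebufenozide, which induces toxic Q103 huntingtin exon 1-GFP in stable PC12 cells; surviving cells quantified by luminescent ATP measurement. Medium: phenol red-free DMEM, 5% equine and 5% calf serum.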
* marks the source's active call; other numbers are inactive results; ! = repeats disagree; [ ] = dose if it differs, or a comment. Calls follow the shape of the dose curve; as a rule, active = well fitted curve in the direction sought with a large enough effect; inconclusive = small, poorly fitted or top-dose-only effect, or another doubt; inactive = no such curve, though single readings can be large; an effect the other way counts as inactive or inconclusive.

How did Cc1ccc(S(=O)(=O)Cc2ccc(C(=O)N3CCN(c4cc(C)ccc4C)CC3)o2)cc1 do in these assays?
aGal spleen mod: -5%; GLA inh pH 4.5: 1; HTT aggregate: -3%; HTT cytoprotect: -20%

What do the screens show for `O=C(C1CCC1)N1CCc2cc(S(=O)(=O)Nc3ccc4c(c3)OCCO4)ccc21`?
aGal spleen mod: 3%; GLA inh pH 4.5: -1; HTT aggregate: inconclusive; HTT cytoprotect: -14%

How did Cn1nc(C(F)(F)F)c(C#N)c1N1CCN(c2ccccn2)CC1 do in these assays?
aGal spleen mod: -4%; GLA inh pH 4.5: 5; HTT aggregate: -27%; ERK EGF block: 1%; HTT cytoprotect: -11%

How did CC(=O)CSc1nc(N)c(C#N)c(-c2cccs2)c1C#N do in these assays?
aGal spleen mod: 4%; GLA inh pH 4.5: 0; HTT aggregate: 14µM*; HTT cytoprotect: 24%

Results for OCC1OC(n2cnc3c(Cl)ncnc32)C(O)C1O (centres undefined) ?
aGal spleen mod: 6%; GLA inh pH 4.5: 1; ERK EGF block: 27%

Results for CCC(C)(C)c1ccc(CC(C)CN2C[C@@H](C)O[C@@H](C)C2)cc1 (some centres undefined) ?
HTT aggregate: -20%; HTT cytoprotect: -35%

How did CC[C@@H](C)[C@H](NC(=O)OC(C)(C)C)c1nnc(S(=O)(=O)Cc2cc(C)ccc2C)o1 do in these assays?
aGal spleen mod: -10%; GLA inh pH 4.5: 1; HTT aggregate: inconclusive; HTT cytoprotect: inconclusive

What do the screens show for `O=C(NNc1nc2cc3c(cc2s1)OCO3)c1cccc(F)c1`?
aGal spleen mod: -3%; GLA inh pH 4.5: 8; HTT aggregate: 15%; ERK EGF block: 18µM*

What do the screens show for `O=C(/C=C/c1cccs1)Nc1nc(-c2ccccc2)cs1`?
aGal spleen mod: 7%; GLA inh pH 4.5: 1; HTT aggregate: 35µM*; HTT cytoprotect: -21%[10 µM]

What do the screens show for `CN(C)CCOC(c1ccccc1)c1ccccc1`?
aGal spleen mod: -5%; GLA inh pH 4.5: -4; HTT aggregate: inconclusive; ERK EGF block: 14µM*!; HTT cytoprotect: -51%

Results for O=C(Cc1ccccc1)Nc1scc(-c2ccccc2)c1C(=O)N1CCOCC1 ?
aGal spleen mod: -7%; GLA inh pH 4.5: 3; HTT aggregate: 15%; HTT cytoprotect: 13%

Results for CCc1ccccc1N(CC)C(=O)CCc1nc(-c2ccc(C)cc2)no1 ?
aGal spleen mod: 14%; GLA inh pH 4.5: 0; HTT aggregate: 10µM*; HTT cytoprotect: -47%

How did CCOc1cc([C@@H]2C[C@H]3CN(c4ccccc4)C(=O)[C@]34CCCN24)ccc1OC do in these assays?
aGal spleen mod: 1%; GLA inh pH 4.5: -16; HTT aggregate: 7.1µM*; ERK EGF block: -8%; HTT cytoprotect: -161%

How did O=C(O)CN(c1ccc(F)cc1)S(=O)(=O)c1ccc2c(c1)OCCO2 do in these assays?
aGal spleen mod: -1%; GLA inh pH 4.5: 2; HTT cytoprotect: 3.2µM*

What do the screens show for `O=C(c1ccc(O)cc1)c1ccc(C(=O)c2ccc(O)cc2)cc1`?
aGal spleen mod: -5%; GLA inh pH 4.5: -6; HTT aggregate: inconclusive; ERK EGF block: -4%[57.5 µM]; HTT cytoprotect: 24%[10 µM]

How did CC(C)OC(=O)CSc1nc(N)c(C#N)c(-c2cccs2)c1C#N do in these assays?
aGal spleen mod: -2%; GLA inh pH 4.5: 9; HTT aggregate: 1%; HTT cytoprotect: 19%

What do the screens show for `CCCn1c(=O)c(C(=O)NNS(=O)(=O)c2ccc(Cl)cc2)c(O)c2ccccc21`?
aGal spleen mod: 5%; GLA inh pH 4.5: -4; HTT aggregate: 14µM*; ERK EGF block: 5%; HTT cytoprotect: -7%[10 µM]

How did COC(=O)c1c(NC(=O)c2ccccc2)sc2c1CC(C)(C)NC2(C)C do in these assays?
aGal spleen mod: 1%; GLA inh pH 4.5: 5; HTT aggregate: 2%[9.22 µM]; ERK EGF block: 3%[57.5 µM]; HTT cytoprotect: -4%[10 µM]

What do the screens show for `O=C(O)CCS(=O)(=O)c1nc(-c2cccs2)cc(C(F)(F)F)n1`?
aGal spleen mod: 12%; GLA inh pH 4.5: 3; HTT aggregate: inconclusive; HTT cytoprotect: 4%

How did O=C(Nc1ccccc1)C1=C(c2ccccc2)S(=O)(=O)CCS1(=O)=O do in these assays?
aGal spleen mod: 0%; GLA inh pH 4.5: 2; HTT aggregate: 5µM*; ERK EGF block: 3%; HTT cytoprotect: -162%

How did CC1CCC(C(C)C)C(OC(=O)C[n+]2cc(-c3ccc(Cl)cc3)n3c2CCCCC3)C1 (centres undefined) do in these assays?
aGal spleen mod: 2%; GLA inh pH 4.5: 8; HTT aggregate: 13µM*; ERK EGF block: inconclusive; HTT cytoprotect: 3%[10 µM]

How did COc1ccc(S(=O)(=O)Nc2ccccc2C(=O)Nc2nc(-c3ccc(F)cc3)cs2)cc1OC do in these assays?
aGal spleen mod: 9%; GLA inh pH 4.5: 1; HTT aggregate: 10µM*; ERK EGF block: inconclusive; HTT cytoprotect: inconclusive

How did FC(F)(F)c1ccccc1-c1nc(NCCN2CCOCC2)c2ccccc2n1 do in these assays?
aGal spleen mod: -6%; HTT cytoprotect: -11%

How did CCOc1ccc(NC(=O)Nc2cc(OCC(F)(F)F)cc(OCC(F)(F)F)c2)cc1 do in these assays?
aGal spleen mod: -2%; GLA inh pH 4.5: 5; HTT aggregate: -6%; ERK EGF block: -1%; HTT cytoprotect: 7%[10 µM]

How did N#CC(C#N)=C1C=C2C=C(N3CCCCC3)CCC2CC1 (centres undefined) do in these assays?
aGal spleen mod: -2%; GLA inh pH 4.5: -4; HTT aggregate: 10µM*; ERK EGF block: 5%

Results for Cc1cc(NC(=O)CCCS(=O)(=O)c2nc(-c3cccs3)cc(C(F)(F)F)n2)no1 ?
aGal spleen mod: 16%; GLA inh pH 4.5: -2; HTT aggregate: 10µM*; HTT cytoprotect: -88%

Results for C=CCn1c(NC(=O)c2ccccc2Cl)c(C#N)c2nc3ccccc3nc21 ?
aGal spleen mod: 4%; GLA inh pH 4.5: -7; HTT aggregate: 16µM*; HTT cytoprotect: -45%

How did Nc1ccc2c(c1)C(=O)c1ccccc1C2=O do in these assays?
aGal spleen mod: 5%; HTT cytoprotect: -41%

What do the screens show for `C=CCc1cccc(/C=N/NC(=O)C(C)Nc2ccc(C)cc2)c1O` (centres undefined)?
aGal spleen mod: 9%; GLA inh pH 4.5: -5; HTT aggregate: 8.9µM*; ERK EGF block: -2%; HTT cytoprotect: 9%[10 µM]

Results for CN(C)CCOC(c1ccccc1)c1ccccc1 (tested in a mixture with another compound) ?
aGal spleen mod: -29%; GLA inh pH 4.5: 1; HTT aggregate: 8%; ERK EGF block: 14%[57.5 µM]; HTT cytoprotect: 3.2µM*!

Results for CN(C)c1cc[n+](CC(=O)Nc2c(Cl)cc(Cl)cc2Cl)cc1 ?
aGal spleen mod: -1%; GLA inh pH 4.5: 9; HTT aggregate: 2%[9.22 µM]; ERK EGF block: -7%; HTT cytoprotect: 9%[10 µM]

How did C[C@H](NC(=O)c1[nH]cnc1C(=O)Nc1ccc(CNC(=O)OC(C)(C)C)cc1)C(=O)OCc1ccccc1 do in these assays?
aGal spleen mod: 4%; GLA inh pH 4.5: -11; HTT aggregate: -1%[9.22 µM]; ERK EGF block: 32µM*; HTT cytoprotect: -7%[10 µM]
